# Changes are numbered by the printed parent chain.
# Tests used:
# Assay in all cases: PBM; 200 nM protein, PBS
# Settings in all cases: dsDNA, one strand shown
# HOXB4 [1] = biological target: HOXB4 (Homo sapiens, UniProt P17483 148-234)
# VENTX [2] = biological target: T1, VENTX (Homo sapiens, UniProt O95231 78-163, R121Q)
# T1 sequence: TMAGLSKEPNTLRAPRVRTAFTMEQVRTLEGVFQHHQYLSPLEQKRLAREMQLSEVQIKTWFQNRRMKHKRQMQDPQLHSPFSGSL
# VENTX [3] = biological target: T2, VENTX (Homo sapiens, UniProt O95231 78-163, Y115F)
# T2 sequence: T1 sequence with Y38F, Q44R
# HOXA2 = HOXA2 (Homo sapiens, UniProt O43364 129-215, R185T)
# HOXB4 [4] = biological target: HOXB4 (Homo sapiens, UniProt P17483 148-234, V174I)
# HOXA4 [5] = biological target: HOXA4 (Homo sapiens, UniProt Q00056 201-287, W262R)
# PRRX1 [6] = biological target: PRRX1 (Homo sapiens, UniProt P54821 80-166, F113S)
# HOXB6 = HOXB6 (Homo sapiens, UniProt P17509 132-218, K202E)
# HOXA4 [7] = biological target: HOXA4 (Homo sapiens, UniProt Q00056 201-287, R217L)
# MSX2 [8] = biological target: MSX2 (Homo sapiens, UniProt P35548 130-214, R199I)
# PAX4 [9] = biological target: T3, PAX4 (Homo sapiens, UniProt O43316 9-242, R200Q)
# T3 sequence: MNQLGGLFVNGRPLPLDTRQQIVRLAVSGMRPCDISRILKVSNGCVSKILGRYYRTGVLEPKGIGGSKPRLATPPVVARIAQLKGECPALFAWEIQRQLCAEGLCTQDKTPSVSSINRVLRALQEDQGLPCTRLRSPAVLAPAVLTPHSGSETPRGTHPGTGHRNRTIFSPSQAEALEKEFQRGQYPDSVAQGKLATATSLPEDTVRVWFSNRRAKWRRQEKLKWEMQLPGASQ
# HOXA4 [10] = biological target: HOXA4 (Homo sapiens, UniProt Q00056 201-287)
# MSX2 [11] = biological target: MSX2 (Homo sapiens, UniProt P35548 130-214)
# MSX2 [12] = biological target: MSX2 (Homo sapiens, UniProt P35548 130-214, F161Y)
# VAX1 [13] = biological target: VAX1 (Homo sapiens, UniProt Q5SQQ9 86-172, T142I)
# HOXA4 [14] = biological target: HOXA4 (Homo sapiens, UniProt Q00056 201-287, W262F)
# PRRX1 [15] = biological target: PRRX1 (Homo sapiens, UniProt P54821 80-166)
# VAX1 [16] = biological target: VAX1 (Homo sapiens, UniProt Q5SQQ9 86-172, K157R)
# PAX4 [17] = biological target: T4, PAX4 (Homo sapiens, UniProt O43316 9-242, F177V)
# T4 sequence: T3 sequence with F169V, Q192R
# PAX4 [18] = biological target: T5, PAX4 (Homo sapiens, UniProt O43316 9-242, F177Y)
# T5 sequence: T3 sequence with F169Y, Q192R
# VAX1 (Homo sapiens, UniProt Q5SQQ9 86-172, T142I), sequence (Q5SQQ9 86-172 T142I): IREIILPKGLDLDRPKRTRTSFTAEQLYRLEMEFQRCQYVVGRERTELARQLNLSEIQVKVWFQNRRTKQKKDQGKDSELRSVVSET
# HOXB4 (Homo sapiens, UniProt P17483 148-234), sequence (P17483 148-234): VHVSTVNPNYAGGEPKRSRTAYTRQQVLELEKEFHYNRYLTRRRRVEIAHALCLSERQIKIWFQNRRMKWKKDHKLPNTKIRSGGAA
# HOXA2, sequence (O43364 129-215 R185T): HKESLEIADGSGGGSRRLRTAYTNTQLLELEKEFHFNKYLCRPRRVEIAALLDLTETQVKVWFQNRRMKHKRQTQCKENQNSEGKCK
# HOXB6, sequence (P17509 132-218 K202E): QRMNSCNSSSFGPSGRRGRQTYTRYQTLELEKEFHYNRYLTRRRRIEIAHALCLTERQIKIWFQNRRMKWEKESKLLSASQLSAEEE
# MSX2 (Homo sapiens, UniProt P35548 130-214, R199I), sequence (P35548 130-214 R199I): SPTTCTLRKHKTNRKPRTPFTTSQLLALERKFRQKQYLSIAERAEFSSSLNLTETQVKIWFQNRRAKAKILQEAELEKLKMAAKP
# VAX1 (Homo sapiens, UniProt Q5SQQ9 86-172, K157R), sequence (Q5SQQ9 86-172 K157R): as the sequence (Q5SQQ9 86-172 T142I) above, with I57T, K72R counted along it
# MSX2 (Homo sapiens, UniProt P35548 130-214, F161Y), sequence (P35548 130-214 F161Y): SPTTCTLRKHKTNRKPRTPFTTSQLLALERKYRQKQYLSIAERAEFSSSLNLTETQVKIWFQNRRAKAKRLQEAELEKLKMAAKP
# HOXA4 (Homo sapiens, UniProt Q00056 201-287, W262F), sequence (Q00056 201-287 W262F): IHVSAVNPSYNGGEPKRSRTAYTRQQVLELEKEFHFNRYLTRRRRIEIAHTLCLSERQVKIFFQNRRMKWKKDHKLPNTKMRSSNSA
# PRRX1 (Homo sapiens, UniProt P54821 80-166), sequence (P54821 80-166): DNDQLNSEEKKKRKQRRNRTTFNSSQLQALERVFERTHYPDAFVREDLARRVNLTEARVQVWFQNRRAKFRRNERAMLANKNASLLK
# MSX2 (Homo sapiens, UniProt P35548 130-214), sequence (P35548 130-214): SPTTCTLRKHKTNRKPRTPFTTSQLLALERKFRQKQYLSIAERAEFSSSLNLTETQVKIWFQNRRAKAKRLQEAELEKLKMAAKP
# HOXB4 (Homo sapiens, UniProt P17483 148-234, V174I), sequence (P17483 148-234 V174I): as the sequence (P17483 148-234) above, with V27I counted along it
# PRRX1 (Homo sapiens, UniProt P54821 80-166, F113S), sequence (P54821 80-166 F113S): as the sequence (P54821 80-166) above, with F34S counted along it
# HOXA4 (Homo sapiens, UniProt Q00056 201-287, R217L), sequence (Q00056 201-287 R217L): as the sequence (Q00056 201-287 W262F) above, with R17L, F62W counted along it
# HOXA4 (Homo sapiens, UniProt Q00056 201-287), sequence (Q00056 201-287): as the sequence (Q00056 201-287 W262F) above, with F62W counted along it
# HOXA4 (Homo sapiens, UniProt Q00056 201-287, W262R), sequence (Q00056 201-287 W262R): as the sequence (Q00056 201-287 W262F) above, with F62R counted along it
sequence,measurement,setting,value
CCAGGTCC,binding signal,HOXB4 [1],"7.71 upbm affinity estimate (log intensity, higher = more binding, comparable within an allelic series)"
same,binding signal,VENTX [2],"7.92 upbm affinity estimate (log intensity, higher = more binding, comparable within an allelic series)"
same,binding signal,VENTX [3],"7.95 upbm affinity estimate (log intensity, higher = more binding, comparable within an allelic series)"
same,binding signal,HOXA2,"7.34 upbm affinity estimate (log intensity, higher = more binding, comparable within an allelic series)"
same,binding signal,HOXB4 [4],"7.79 upbm affinity estimate (log intensity, higher = more binding, comparable within an allelic series)"
ACAATTAA,binding signal,HOXB4 [1],"13 upbm affinity estimate (log intensity, higher = more binding, comparable within an allelic series)"
same,binding signal,VENTX [2],"11.7 upbm affinity estimate (log intensity, higher = more binding, comparable within an allelic series)"
same,binding signal,HOXA4 [5],"10.5 upbm affinity estimate (log intensity, higher = more binding, comparable within an allelic series)"
same,binding signal,PRRX1 [6],"11.2 upbm affinity estimate (log intensity, higher = more binding, comparable within an allelic series)"
same,binding signal,VENTX [3],"11.5 upbm affinity estimate (log intensity, higher = more binding, comparable within an allelic series)"
same,binding signal,HOXB6,"10.1 upbm affinity estimate (log intensity, higher = more binding, comparable within an allelic series)"
same,binding signal,HOXA2,"12.6 upbm affinity estimate (log intensity, higher = more binding, comparable within an allelic series)"
same,binding signal,HOXA4 [7],"12 upbm affinity estimate (log intensity, higher = more binding, comparable within an allelic series)"
same,binding signal,HOXB4 [4],"13.7 upbm affinity estimate (log intensity, higher = more binding, comparable within an allelic series)"
same,binding signal,MSX2 [8],"12.8 upbm affinity estimate (log intensity, higher = more binding, comparable within an allelic series)"
same,binding signal,PAX4 [9],"11.8 upbm affinity estimate (log intensity, higher = more binding, comparable within an allelic series)"
same,binding signal,HOXA4 [10],"13.8 upbm affinity estimate (log intensity, higher = more binding, comparable within an allelic series)"
same,binding signal,MSX2 [11],"13.7 upbm affinity estimate (log intensity, higher = more binding, comparable within an allelic series)"
same,binding signal,MSX2 [12],"13.4 upbm affinity estimate (log intensity, higher = more binding, comparable within an allelic series)"
same,binding signal,VAX1 [13],"12.5 upbm affinity estimate (log intensity, higher = more binding, comparable within an allelic series)"
same,binding signal,HOXA4 [14],"11.5 upbm affinity estimate (log intensity, higher = more binding, comparable within an allelic series)"
same,binding signal,PRRX1 [15],"13.3 upbm affinity estimate (log intensity, higher = more binding, comparable within an allelic series)"
same,binding signal,VAX1 [16],"12.3 upbm affinity estimate (log intensity, higher = more binding, comparable within an allelic series)"
ATTAATAG,binding signal,HOXB4 [1],"13 upbm affinity estimate (log intensity, higher = more binding, comparable within an allelic series)"
same,binding signal,VENTX [2],"11.7 upbm affinity estimate (log intensity, higher = more binding, comparable within an allelic series)"
same,binding signal,HOXA4 [5],"10.6 upbm affinity estimate (log intensity, higher = more binding, comparable within an allelic series)"
same,binding signal,HOXB6,"10.1 upbm affinity estimate (log intensity, higher = more binding, comparable within an allelic series)"
same,binding signal,HOXA4 [7],"12 upbm affinity estimate (log intensity, higher = more binding, comparable within an allelic series)"
same,binding signal,HOXB4 [4],"13.7 upbm affinity estimate (log intensity, higher = more binding, comparable within an allelic series)"
same,binding signal,HOXA4 [10],"13.6 upbm affinity estimate (log intensity, higher = more binding, comparable within an allelic series)"
same,binding signal,VAX1 [13],"12.5 upbm affinity estimate (log intensity, higher = more binding, comparable within an allelic series)"
same,binding signal,HOXA4 [14],"11.3 upbm affinity estimate (log intensity, higher = more binding, comparable within an allelic series)"
same,binding signal,VAX1 [16],"12.4 upbm affinity estimate (log intensity, higher = more binding, comparable within an allelic series)"
CAAATTAA,binding signal,PRRX1 [6],"11 upbm affinity estimate (log intensity, higher = more binding, comparable within an allelic series)"
same,binding signal,PAX4 [9],"12.2 upbm affinity estimate (log intensity, higher = more binding, comparable within an allelic series)"
same,binding signal,PAX4 [17],"10.5 upbm affinity estimate (log intensity, higher = more binding, comparable within an allelic series)"
same,binding signal,PAX4 [18],"11.1 upbm affinity estimate (log intensity, higher = more binding, comparable within an allelic series)"
same,binding signal,PRRX1 [15],"13.2 upbm affinity estimate (log intensity, higher = more binding, comparable within an allelic series)"
CCCAATTA,binding signal,VENTX [2],"11.7 upbm affinity estimate (log intensity, higher = more binding, comparable within an allelic series)"
same,binding signal,PRRX1 [6],"11.3 upbm affinity estimate (log intensity, higher = more binding, comparable within an allelic series)"
same,binding signal,VENTX [3],"11.5 upbm affinity estimate (log intensity, higher = more binding, comparable within an allelic series)"
same,binding signal,HOXA2,"12.5 upbm affinity estimate (log intensity, higher = more binding, comparable within an allelic series)"
same,binding signal,MSX2 [8],"13 upbm affinity estimate (log intensity, higher = more binding, comparable within an allelic series)"
same,binding signal,PAX4 [9],"11.9 upbm affinity estimate (log intensity, higher = more binding, comparable within an allelic series)"
same,binding signal,PAX4 [17],"10.4 upbm affinity estimate (log intensity, higher = more binding, comparable within an allelic series)"
same,binding signal,MSX2 [11],"14 upbm affinity estimate (log intensity, higher = more binding, comparable within an allelic series)"
same,binding signal,PAX4 [18],"10.8 upbm affinity estimate (log intensity, higher = more binding, comparable within an allelic series)"
same,binding signal,MSX2 [12],"13.7 upbm affinity estimate (log intensity, higher = more binding, comparable within an allelic series)"
same,binding signal,VAX1 [13],"12.3 upbm affinity estimate (log intensity, higher = more binding, comparable within an allelic series)"
same,binding signal,PRRX1 [15],"13.4 upbm affinity estimate (log intensity, higher = more binding, comparable within an allelic series)"
same,binding signal,VAX1 [16],"12.6 upbm affinity estimate (log intensity, higher = more binding, comparable within an allelic series)"
ATAATTGG,binding signal,PRRX1 [6],"11.5 upbm affinity estimate (log intensity, higher = more binding, comparable within an allelic series)"
same,binding signal,MSX2 [8],"13.1 upbm affinity estimate (log intensity, higher = more binding, comparable within an allelic series)"
same,binding signal,PAX4 [9],"11.9 upbm affinity estimate (log intensity, higher = more binding, comparable within an allelic series)"
same,binding signal,MSX2 [11],"14.1 upbm affinity estimate (log intensity, higher = more binding, comparable within an allelic series)"
same,binding signal,MSX2 [12],"13.7 upbm affinity estimate (log intensity, higher = more binding, comparable within an allelic series)"
same,binding signal,PRRX1 [15],"13.4 upbm affinity estimate (log intensity, higher = more binding, comparable within an allelic series)"
TAATTGGA,binding signal,VENTX [2],"11.7 upbm affinity estimate (log intensity, higher = more binding, comparable within an allelic series)"
same,binding signal,PRRX1 [6],"11.4 upbm affinity estimate (log intensity, higher = more binding, comparable within an allelic series)"
same,binding signal,HOXA2,"12.5 upbm affinity estimate (log intensity, higher = more binding, comparable within an allelic series)"
same,binding signal,MSX2 [8],"13 upbm affinity estimate (log intensity, higher = more binding, comparable within an allelic series)"
same,binding signal,PAX4 [9],"12 upbm affinity estimate (log intensity, higher = more binding, comparable within an allelic series)"
same,binding signal,MSX2 [11],"14 upbm affinity estimate (log intensity, higher = more binding, comparable within an allelic series)"
same,binding signal,MSX2 [12],"13.6 upbm affinity estimate (log intensity, higher = more binding, comparable within an allelic series)"
same,binding signal,PRRX1 [15],"13.4 upbm affinity estimate (log intensity, higher = more binding, comparable within an allelic series)"
AATTAGTA,binding signal,VENTX [2],"11.7 upbm affinity estimate (log intensity, higher = more binding, comparable within an allelic series)"
same,binding signal,PRRX1 [6],"11.1 upbm affinity estimate (log intensity, higher = more binding, comparable within an allelic series)"
same,binding signal,VENTX [3],"11.5 upbm affinity estimate (log intensity, higher = more binding, comparable within an allelic series)"
same,binding signal,HOXB6,"9.94 upbm affinity estimate (log intensity, higher = more binding, comparable within an allelic series)"
same,binding signal,MSX2 [8],"12.3 upbm affinity estimate (log intensity, higher = more binding, comparable within an allelic series)"
same,binding signal,PAX4 [9],"11.9 upbm affinity estimate (log intensity, higher = more binding, comparable within an allelic series)"
same,binding signal,PAX4 [17],"10.5 upbm affinity estimate (log intensity, higher = more binding, comparable within an allelic series)"
same,binding signal,MSX2 [11],"13.3 upbm affinity estimate (log intensity, higher = more binding, comparable within an allelic series)"
same,binding signal,PAX4 [18],"10.9 upbm affinity estimate (log intensity, higher = more binding, comparable within an allelic series)"
same,binding signal,MSX2 [12],"12.9 upbm affinity estimate (log intensity, higher = more binding, comparable within an allelic series)"
same,binding signal,HOXA4 [14],"11.5 upbm affinity estimate (log intensity, higher = more binding, comparable within an allelic series)"
AACTAATT,binding signal,PRRX1 [6],"11.1 upbm affinity estimate (log intensity, higher = more binding, comparable within an allelic series)"
same,binding signal,MSX2 [8],"12.2 upbm affinity estimate (log intensity, higher = more binding, comparable within an allelic series)"
same,binding signal,MSX2 [11],"13.3 upbm affinity estimate (log intensity, higher = more binding, comparable within an allelic series)"
same,binding signal,MSX2 [12],"12.9 upbm affinity estimate (log intensity, higher = more binding, comparable within an allelic series)"
same,binding signal,PRRX1 [15],"13.3 upbm affinity estimate (log intensity, higher = more binding, comparable within an allelic series)"
